# Test results reported in the supplement of paper PMC11732987, “Enantioselective OTUD7B fragment discovery through chemoproteomics screening and high-throughput optimisation” (Communications Chemistry, 2025).
# A number with no mark means an inactive call.
# Assays:
# Test in all cases: log2 ratio of Biotin-Ahx-Ub-VS probe labelling (fragment/DMSO); higher = less target engagement (more negative = stronger competition), active = hit call of the paper (q ≤ 0.05, log2 ratio ≤ -1)
# Conditions in all cases: compound concentration: 200 uM; treatment time: 3 h
# USP19 = target: T1, USP19 (UniProt O94966)
# T1 sequence (whole entry): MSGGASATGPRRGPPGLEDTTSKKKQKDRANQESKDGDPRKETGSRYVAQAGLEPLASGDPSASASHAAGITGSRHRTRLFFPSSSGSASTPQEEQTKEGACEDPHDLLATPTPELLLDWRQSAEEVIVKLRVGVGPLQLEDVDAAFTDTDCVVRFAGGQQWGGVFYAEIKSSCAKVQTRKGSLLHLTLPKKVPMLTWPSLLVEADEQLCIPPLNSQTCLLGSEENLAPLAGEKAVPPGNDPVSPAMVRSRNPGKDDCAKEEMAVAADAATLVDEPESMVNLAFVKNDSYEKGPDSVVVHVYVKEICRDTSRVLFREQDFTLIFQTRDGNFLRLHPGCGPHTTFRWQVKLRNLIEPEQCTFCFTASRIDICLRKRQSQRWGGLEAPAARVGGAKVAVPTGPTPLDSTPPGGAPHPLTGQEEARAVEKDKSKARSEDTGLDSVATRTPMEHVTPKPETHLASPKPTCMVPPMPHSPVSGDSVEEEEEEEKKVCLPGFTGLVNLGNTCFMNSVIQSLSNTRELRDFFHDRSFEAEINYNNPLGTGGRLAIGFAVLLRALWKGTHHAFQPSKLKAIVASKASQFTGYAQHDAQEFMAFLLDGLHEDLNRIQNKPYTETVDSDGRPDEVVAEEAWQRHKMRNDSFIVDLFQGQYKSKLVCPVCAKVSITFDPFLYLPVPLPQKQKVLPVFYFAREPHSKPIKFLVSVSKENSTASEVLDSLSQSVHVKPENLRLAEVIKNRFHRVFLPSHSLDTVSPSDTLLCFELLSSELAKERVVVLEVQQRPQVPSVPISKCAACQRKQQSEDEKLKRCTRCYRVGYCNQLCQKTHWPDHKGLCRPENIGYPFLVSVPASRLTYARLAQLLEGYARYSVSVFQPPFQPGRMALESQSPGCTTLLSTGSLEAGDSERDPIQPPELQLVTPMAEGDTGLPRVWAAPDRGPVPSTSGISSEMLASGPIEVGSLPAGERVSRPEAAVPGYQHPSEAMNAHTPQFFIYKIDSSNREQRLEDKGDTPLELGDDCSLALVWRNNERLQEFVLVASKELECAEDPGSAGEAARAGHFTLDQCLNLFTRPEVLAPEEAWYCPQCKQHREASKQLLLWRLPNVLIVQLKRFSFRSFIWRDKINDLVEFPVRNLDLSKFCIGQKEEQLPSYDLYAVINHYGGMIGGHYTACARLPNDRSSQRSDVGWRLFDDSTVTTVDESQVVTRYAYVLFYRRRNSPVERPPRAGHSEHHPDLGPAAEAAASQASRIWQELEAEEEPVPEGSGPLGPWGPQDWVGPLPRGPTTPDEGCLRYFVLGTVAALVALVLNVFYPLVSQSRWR
# Summary of the method: (§1)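 HEK293T lysate, 495 µg per sample in Tris/CHAPS/IGEPAL buffer with protease inhibitors, was treated in triplicate with fragment at 200 µM or vehicle for 3 h and then with Biotin-Ahx-Ub-VS at 0.5 µM final for 1 h. Labelled DUBs were NeutrAvidin-enriched, digested with LysC and trypsin, and run by diaPASEF LC-MS/MS. Spectronaut label-free quantities were global-median-normalised, and values are average log2 fragment/vehicle ratios by unpaired t-test on proteins with ≥2 unique peptides.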
# USP24 = USP24 (UniProt Q9UPU5)
# Summary of the method: as §1
# USP25 = target: T2, USP25 (UniProt Q9UHP3)
# T2 sequence (whole entry): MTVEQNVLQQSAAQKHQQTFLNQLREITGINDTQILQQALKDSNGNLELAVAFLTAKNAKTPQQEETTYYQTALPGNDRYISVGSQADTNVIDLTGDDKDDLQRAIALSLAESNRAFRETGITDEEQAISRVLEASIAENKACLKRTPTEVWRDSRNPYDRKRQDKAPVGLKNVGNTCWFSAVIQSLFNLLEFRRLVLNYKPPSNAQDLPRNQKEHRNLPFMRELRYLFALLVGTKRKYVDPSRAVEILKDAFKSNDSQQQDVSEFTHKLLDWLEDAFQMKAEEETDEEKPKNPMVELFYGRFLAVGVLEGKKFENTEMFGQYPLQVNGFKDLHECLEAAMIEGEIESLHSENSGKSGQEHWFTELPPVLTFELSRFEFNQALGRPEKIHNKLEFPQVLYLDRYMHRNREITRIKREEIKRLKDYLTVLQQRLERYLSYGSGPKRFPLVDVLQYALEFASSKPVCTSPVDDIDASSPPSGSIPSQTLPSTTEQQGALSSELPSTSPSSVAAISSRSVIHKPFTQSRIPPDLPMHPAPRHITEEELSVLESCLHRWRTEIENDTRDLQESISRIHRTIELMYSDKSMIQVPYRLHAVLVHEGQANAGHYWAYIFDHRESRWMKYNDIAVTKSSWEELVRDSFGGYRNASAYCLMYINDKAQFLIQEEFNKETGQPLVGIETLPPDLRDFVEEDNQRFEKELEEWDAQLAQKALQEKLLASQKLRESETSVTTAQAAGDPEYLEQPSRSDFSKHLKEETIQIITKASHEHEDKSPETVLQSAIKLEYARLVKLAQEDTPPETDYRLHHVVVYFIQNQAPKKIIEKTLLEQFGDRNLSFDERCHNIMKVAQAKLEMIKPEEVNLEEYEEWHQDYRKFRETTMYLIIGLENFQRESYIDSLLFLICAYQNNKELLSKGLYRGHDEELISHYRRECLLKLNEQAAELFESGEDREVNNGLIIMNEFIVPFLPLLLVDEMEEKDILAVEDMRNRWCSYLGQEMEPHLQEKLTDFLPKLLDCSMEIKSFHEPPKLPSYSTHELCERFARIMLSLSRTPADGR
# Summary of the method: as §1
# USP28 = target: T3, USP28 (UniProt Q96RU2)
# T3 sequence (whole entry): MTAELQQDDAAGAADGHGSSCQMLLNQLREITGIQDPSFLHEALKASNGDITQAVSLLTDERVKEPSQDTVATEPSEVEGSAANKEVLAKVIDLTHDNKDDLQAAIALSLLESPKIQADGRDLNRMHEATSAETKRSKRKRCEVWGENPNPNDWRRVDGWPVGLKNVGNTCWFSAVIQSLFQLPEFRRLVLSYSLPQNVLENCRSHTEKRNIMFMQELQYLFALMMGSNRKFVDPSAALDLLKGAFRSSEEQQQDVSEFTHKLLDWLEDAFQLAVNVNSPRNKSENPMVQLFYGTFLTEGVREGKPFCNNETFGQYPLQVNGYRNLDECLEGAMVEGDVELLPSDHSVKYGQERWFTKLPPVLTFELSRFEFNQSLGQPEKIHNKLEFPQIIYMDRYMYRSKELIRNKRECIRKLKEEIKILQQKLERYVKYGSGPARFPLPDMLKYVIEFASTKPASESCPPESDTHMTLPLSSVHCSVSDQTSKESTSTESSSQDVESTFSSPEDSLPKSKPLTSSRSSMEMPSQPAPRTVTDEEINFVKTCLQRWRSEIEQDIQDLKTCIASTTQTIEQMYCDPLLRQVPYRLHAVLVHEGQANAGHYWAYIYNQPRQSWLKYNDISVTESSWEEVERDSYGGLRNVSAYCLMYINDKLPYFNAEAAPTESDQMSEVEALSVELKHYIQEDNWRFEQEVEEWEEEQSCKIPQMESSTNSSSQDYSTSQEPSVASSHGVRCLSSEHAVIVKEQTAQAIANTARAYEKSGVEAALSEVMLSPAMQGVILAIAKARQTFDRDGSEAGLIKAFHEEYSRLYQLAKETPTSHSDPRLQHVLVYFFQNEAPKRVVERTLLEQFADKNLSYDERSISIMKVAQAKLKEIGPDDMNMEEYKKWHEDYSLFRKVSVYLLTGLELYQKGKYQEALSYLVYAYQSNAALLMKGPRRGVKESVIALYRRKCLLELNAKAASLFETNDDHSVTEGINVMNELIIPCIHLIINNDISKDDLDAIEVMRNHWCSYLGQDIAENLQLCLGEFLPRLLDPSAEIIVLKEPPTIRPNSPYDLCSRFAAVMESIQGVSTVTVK
# Summary of the method: as §1
# Sequence of USP24 (Q9UPU5 whole entry): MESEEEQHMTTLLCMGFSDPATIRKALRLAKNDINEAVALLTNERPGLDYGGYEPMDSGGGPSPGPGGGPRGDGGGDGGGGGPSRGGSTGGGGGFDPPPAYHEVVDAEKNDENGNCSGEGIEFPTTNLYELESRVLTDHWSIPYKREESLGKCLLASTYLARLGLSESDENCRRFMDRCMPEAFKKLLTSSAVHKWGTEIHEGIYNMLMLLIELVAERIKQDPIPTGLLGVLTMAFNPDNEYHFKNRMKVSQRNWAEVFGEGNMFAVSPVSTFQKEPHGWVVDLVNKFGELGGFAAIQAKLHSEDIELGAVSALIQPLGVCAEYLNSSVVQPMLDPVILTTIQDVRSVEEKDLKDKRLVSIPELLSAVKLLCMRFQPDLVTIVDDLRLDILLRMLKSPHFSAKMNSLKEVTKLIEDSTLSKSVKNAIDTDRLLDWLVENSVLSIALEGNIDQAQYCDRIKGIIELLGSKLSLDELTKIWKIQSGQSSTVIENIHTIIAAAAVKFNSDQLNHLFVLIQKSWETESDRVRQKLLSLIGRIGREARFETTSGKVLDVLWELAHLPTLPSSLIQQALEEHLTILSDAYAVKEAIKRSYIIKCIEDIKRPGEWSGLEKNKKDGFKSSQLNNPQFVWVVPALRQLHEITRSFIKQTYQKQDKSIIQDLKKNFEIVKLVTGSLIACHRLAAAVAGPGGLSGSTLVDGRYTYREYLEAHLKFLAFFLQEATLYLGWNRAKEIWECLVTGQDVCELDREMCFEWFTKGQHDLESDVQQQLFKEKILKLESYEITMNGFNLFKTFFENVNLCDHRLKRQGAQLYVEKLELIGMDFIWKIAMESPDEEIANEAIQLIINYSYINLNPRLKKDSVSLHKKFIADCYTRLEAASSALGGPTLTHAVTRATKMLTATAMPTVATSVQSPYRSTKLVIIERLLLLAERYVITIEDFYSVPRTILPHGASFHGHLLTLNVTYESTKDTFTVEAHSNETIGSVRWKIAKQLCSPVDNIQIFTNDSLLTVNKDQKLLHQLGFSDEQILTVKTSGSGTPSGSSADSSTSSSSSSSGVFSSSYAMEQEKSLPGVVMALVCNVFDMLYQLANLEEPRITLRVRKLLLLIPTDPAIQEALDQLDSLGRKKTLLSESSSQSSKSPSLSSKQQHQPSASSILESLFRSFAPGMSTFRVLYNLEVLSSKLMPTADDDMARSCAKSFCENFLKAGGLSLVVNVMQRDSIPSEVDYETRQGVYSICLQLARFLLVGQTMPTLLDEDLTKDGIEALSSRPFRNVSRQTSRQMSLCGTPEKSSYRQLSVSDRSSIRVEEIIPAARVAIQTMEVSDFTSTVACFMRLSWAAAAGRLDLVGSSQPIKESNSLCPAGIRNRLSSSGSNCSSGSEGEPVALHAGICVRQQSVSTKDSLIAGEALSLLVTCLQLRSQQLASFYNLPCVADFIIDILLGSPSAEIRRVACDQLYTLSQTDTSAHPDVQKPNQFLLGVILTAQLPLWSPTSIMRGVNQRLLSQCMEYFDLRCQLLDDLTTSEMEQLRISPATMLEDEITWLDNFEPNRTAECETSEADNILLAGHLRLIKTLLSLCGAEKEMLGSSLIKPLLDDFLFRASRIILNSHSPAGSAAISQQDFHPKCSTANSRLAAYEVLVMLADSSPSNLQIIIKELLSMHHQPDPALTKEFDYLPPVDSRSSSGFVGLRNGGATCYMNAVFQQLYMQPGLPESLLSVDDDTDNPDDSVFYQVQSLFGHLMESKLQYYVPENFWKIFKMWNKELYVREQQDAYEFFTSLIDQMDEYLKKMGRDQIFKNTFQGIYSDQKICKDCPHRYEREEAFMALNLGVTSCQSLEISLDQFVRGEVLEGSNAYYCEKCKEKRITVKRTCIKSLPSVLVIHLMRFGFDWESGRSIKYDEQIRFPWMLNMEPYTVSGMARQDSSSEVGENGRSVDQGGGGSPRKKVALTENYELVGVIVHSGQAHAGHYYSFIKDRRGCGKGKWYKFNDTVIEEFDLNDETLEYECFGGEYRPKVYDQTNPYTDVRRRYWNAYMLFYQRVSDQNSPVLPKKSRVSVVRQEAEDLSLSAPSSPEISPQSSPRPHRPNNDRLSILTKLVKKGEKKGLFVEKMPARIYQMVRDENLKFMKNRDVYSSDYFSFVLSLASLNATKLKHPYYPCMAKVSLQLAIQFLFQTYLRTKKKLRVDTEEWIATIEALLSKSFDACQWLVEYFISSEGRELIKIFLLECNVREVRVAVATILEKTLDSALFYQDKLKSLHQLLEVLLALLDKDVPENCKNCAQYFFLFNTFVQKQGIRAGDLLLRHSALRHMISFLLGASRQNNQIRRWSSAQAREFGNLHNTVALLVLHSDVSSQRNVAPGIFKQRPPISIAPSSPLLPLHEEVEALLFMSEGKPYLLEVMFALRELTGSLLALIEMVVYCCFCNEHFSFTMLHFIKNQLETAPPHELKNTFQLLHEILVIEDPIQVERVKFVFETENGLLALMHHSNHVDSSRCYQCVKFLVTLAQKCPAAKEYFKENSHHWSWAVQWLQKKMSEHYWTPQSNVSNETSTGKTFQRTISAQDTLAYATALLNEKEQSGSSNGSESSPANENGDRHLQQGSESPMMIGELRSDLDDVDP
structure (smiles),measurement,setting,value
CN(C(=O)CCl)c1nc2ccccc2s1,log2 ratio of Biotin-Ahx-Ub-VS probe labelling,USP19,-0.126
same,log2 ratio of Biotin-Ahx-Ub-VS probe labelling,USP24,-1.2 (active)
same,log2 ratio of Biotin-Ahx-Ub-VS probe labelling,USP25,-0.235
same,log2 ratio of Biotin-Ahx-Ub-VS probe labelling,USP28,-0.444
